# Experimental data taken from PubChem BioAssay AID977606 (Broad Institute, 2014).
# Hit rate of the full screen: of about 1,500 compounds, about 430 (29%) were called active. No rule for the calls is given here. A selection follows. Measured potencies and affinities stand elsewhere.
# Test: glucose-independent GLuc insulin release activation – cell-based, INS-1E, Gaussia luciferase, luminescence, cherry-pick, counter-screen for glucose-dependent insulin secretion activators, dose response (AID 977606)
# Settings: INS-1E Gaussia luciferase insulin secretion, no glucose, 100% = twice neutral-control luminescence; series mostly up to 35 µM
row,SMILES,outcome
1,COc1cc2c(cc1OC)-c1cc(N3CCc4ccccc43)nc(=O)n1CC2,inactive
2,Cc1nc2c(c(N3CCOCC3)n1)OCC(=O)N2,inactive
3,CCC(C)c1ccccc1OCCn1ccnc1 (stereo not given),inactive
4,COc1ccc(OCCCCN(C)Cc2ccccc2)cc1,inactive
5,CC1(C(=O)NS(=O)(=O)c2ccc(C#N)cc2)CCN1C(=O)C1(c2ccccc2)CCCC1 (stereo not given),inactive
6,Cc1noc(C)c1S(=O)(=O)NC(=O)C1(C)CCN1C(=O)C1(c2ccc(Cl)cc2)CCC1 (stereo not given),inactive
7,CC1(C(=O)N2CCCCC2)CCN1C(=O)C1(c2ccccc2)CC1 (stereo not given),inactive
8,CC1(C(=O)NS(=O)(=O)c2ccc(Cl)s2)CCN1C(=O)C1(c2ccc(Cl)cc2)CCC1 (stereo not given),inactive
9,COC(=O)COc1ccc(C)cc1-n1nc2ccccc2n1,inactive
10,O=c1[nH]c(CN2CCN(c3ccc(O)cc3)CC2)nc2scc(-c3ccc(Cl)cc3)c12,inactive
11,O=C(NCc1ccccc1)c1cccnc1Sc1ccccc1,inactive
12,CCC(O)c1nc2ccccc2n1CCc1ccccc1 (stereo not given),inactive
13,CC1(C)Cc2c(c(-c3ccco3)nc3n[nH]c(N)c23)CO1,inactive
14,COc1ccc(CCNC(=O)CN2c3cccc4cccc(c34)S2(=O)=O)cc1OC,inactive
15,Fc1cccc(-c2nnn3c2nc(Cl)c2ccccc23)c1,inactive
16,CC(=O)c1c(C)oc2ccc(NS(=O)(=O)c3ccc(F)cc3C)cc12,inactive
17,CCOC(=O)Cc1nn(Cc2ccccc2)c(=O)c2ccccc12,inactive
18,O=S(=O)(Nc1ccc(-c2ccc3nncn3n2)cc1)c1ccccc1Cl,inactive
19,N#Cc1c(-c2ccncc2)cc(-c2ccc(F)cc2)nc1N,inactive
20,Cc1nc(N)c(C#N)c(-c2cccnc2)c1C,inactive
21,COc1ccc(Cn2c(=O)c3[nH]cnc3n(-c3ccccc3C)c2=O)cc1,inactive
22,CC(=O)c1ccc2c(c1)N(Cc1ccccc1)C(=O)C(C)S2 (stereo not given),inactive
23,Cc1ccccc1NC(=O)c1ccc(OCc2c(C)noc2C)cc1,inactive
24,Cc1ccc(OCC(=O)NNC(=O)CCC(=O)Nc2ccc(C)cc2C)cc1,inactive
25,COc1ccc(CO/N=C/c2c(C)[nH]c(=O)[nH]c2=O)cc1,inactive
26,CCc1nc2c(nnn2Cc2ccc(F)cc2)c(=O)[nH]1,inactive
27,Cc1ccccc1-c1n[nH]c(=S)n1/N=C/c1c(C)nn(-c2ccccc2)c1C,inactive

row,SMILES,outcome
1,S=c1[nH]nc(-c2ccccc2)n1/N=C/c1c[nH]c2ccccc12,inactive
2,CCOC(=O)c1oc2cc(O)cc(C)c2c1C,inactive
3,C=CCNc1sc(C(=O)C2CC2)c(N)c1C#N,inactive
4,Cc1cccc(N2CCN(C(=O)c3cccn4c(=O)c5c(C)c(C)sc5nc34)CC2)c1C,inactive
5,Cc1ccc(F)cc1NC(=O)c1sc2ncn(CC(=O)N3CCN(c4ccccn4)CC3)c(=O)c2c1C,inactive
6,O=C(CCc1ccccc1)NNC(=O)COc1ccccc1Cl,inactive
7,COc1ccc(/C=N/Nc2ncnc3c2[nH]c2ccccc23)c(OC)c1OC,inactive
8,Cn1c(N)c(C(c2ccccc2)c2c(N)n(C)c(=O)n(C)c2=O)c(=O)n(C)c1=O,inactive
9,O=c1cc(Cl)[nH]c(=O)n1Cc1ccccc1,inactive
10,O=c1cc(-c2ccncc2)oc2c1ccc1ccccc12,inactive
11,CC(C)Cn1c(Cc2ccccc2)n[nH]c1=S,inactive
12,O=C(O)Cc1ccc(NS(=O)(=O)c2ccc3c(c2)OCCO3)cc1,inactive
13,COc1ccc(S(=O)(=O)N(C)CC(=O)Nc2ccc3c(c2)OCCO3)cc1OC,inactive
14,O=C(NCc1ccccc1)C(c1ccncc1)n1c(=O)c(-c2ccccc2)nc2ccccc21 (stereo not given),inactive
15,O=C(COc1ccccc1)Nc1ccccc1C(=O)NC1CC1,inactive
16,CN1CCC(N(C)S(=O)(=O)c2ccc(NC(=O)COc3cccc(Cl)c3)cc2)CC1,inactive
17,N#CC1=C(N)Oc2n[nH]c(-c3ccc(F)cc3)c2C1c1cccnc1 (stereo not given),inactive
18,COc1ccc(CCNS(=O)(=O)c2cn(C)cn2)cc1OC,inactive
19,NC1=NC[C@H](Cc2ccccc2)N1CCCCC1CCCCC1,inactive
20,CN=C1c2ccccc2CN1c1cccc(C(=O)OC)c1,inactive
21,Cc1ccc(S(=O)(=O)/N=C2\CN(C)C(=O)N2C)cc1,inactive
22,CSc1ccc(/C=N/N(C)S(=O)(=O)c2ccc(C)cc2)cc1,inactive
23,Cc1cc(Br)ccc1NC(=O)CN(C)C(=O)C1CSC2(C)CCC(=O)N12 (stereo not given),inactive
24,Cc1ccc(NC2c3ncccc3C(=O)N2C2CCCCC2)cc1 (stereo not given),inactive
25,CCSc1nnc(-c2cccnc2)n1-c1ccc(C)c(Cl)c1,inactive
26,COc1ccc(CCNC(=O)CCc2nc3ccccc3[nH]2)cc1OC,inactive
27,Cc1ccc(-c2cc(C(=O)Nc3nn[nH]n3)c3ccccc3n2)c(C)c1,inactive

row,SMILES,outcome
1,Cc1ccc(-c2nnc3sc(-c4ccncc4)nn23)cc1,inactive
2,O=c1c2[nH]cnc2n(-c2ccc(F)cc2)c(=O)n1Cc1ccccc1,inactive
3,COc1ccc(S(=O)(=O)NC2CCCCC2)cc1C,inactive
4,Cc1cc(C(=O)NC(C)CCC(C)C)c2ccccc2n1 (stereo not given),inactive
5,O=C(Nc1ccccc1C(=O)N/N=C/c1ccccc1)c1ccco1,inactive
6,CONc1nc(NC(C)(C)C)nc(OCC#N)n1,inactive
7,COc1ccc(CCN(C)C(=O)c2oc3ccccc3c2C)cc1OC,inactive
8,COc1ccc2oc(C(=O)Nc3nnc(C)s3)c(C)c2c1,inactive
9,Cc1ccc(S(=O)(=O)N(CC(=O)Nc2ccc(C)cc2C)C(=O)N2CCN(C)CC2)cc1,inactive
10,CCC(c1nnnn1-c1ccc2c(c1)OCCO2)N1CCc2ccccc2C1 (stereo not given),inactive
11,CCOc1cc(CNc2cccc3[nH]c(C)nc23)ccc1OC,inactive
12,CCOC(=O)c1cnc2ccc(OCC)cc2c1N1CCN(c2ccccc2)CC1,inactive
13,O=C(Nc1cccnc1)c1cnn2c(C(F)F)cc(C3CC3)nc12,inactive
14,C[C@@H]1CN([C@H](C)CO)S(=O)(=O)c2ccc(-c3ccc(C#N)cc3)cc2O[C@H]1CN(C)C,inactive
15,C[C@@H]1CN([C@@H](C)CO)C(=O)CCCn2nncc2CO[C@H]1CN(C)Cc1ccccc1,inactive
16,C[C@H]1CN([C@@H](C)CO)C(=O)c2ccccc2-c2ccccc2CO[C@@H]1CN(C)Cc1ccc(Cl)c(Cl)c1,inactive
17,C[C@@H]1CN([C@H](C)CO)C(=O)c2cc(C#CCN(C)C)cnc2O[C@H]1CN(C)S(=O)(=O)c1cn(C)cn1,inactive
18,C[C@@H]1CN([C@@H](C)CO)C(=O)c2cccc(NC(=O)Nc3ccc(C(F)(F)F)cc3)c2O[C@H]1CN(C)Cc1ccc(Cl)c(Cl)c1,inactive
19,C[C@H]1CN([C@@H](C)CO)C(=O)c2ccccc2-c2ccccc2CO[C@@H]1CN(C)Cc1cccc(C(F)(F)F)c1,inactive
20,C[C@@H]1CN([C@H](C)CO)C(=O)Cc2cc(NC(=O)CCCN(C)C)ccc2O[C@H]1CN(C)Cc1ccc(-c2ccccc2)cc1,inactive
21,Cc1cccc(C)c1-n1nnnc1C1(C)CCC(=O)N1Cc1cccs1 (stereo not given),inactive
22,Cc1ccc(-n2ncc3c2CC(C)(C)CC3NC(=O)CCCN2CCCC2=O)cc1 (stereo not given),inactive
23,CCN(CC)CCn1c(=N)n(CC(O)COc2ccccc2)c2ccccc21 (stereo not given),inactive
24,COCCNc1nc(Oc2cncc(Cl)c2)c2sccc2n1,inactive
25,Cc1ccc(C)c(S(=O)(=O)Nc2ccc(C(=O)N3CCC3)cc2)c1,inactive
26,N#Cc1cccnc1Nc1cccc(Cl)c1,inactive
27,Cc1nc2ccccc2c(=O)n1/N=C/c1ccc(N(C)C)cc1,inactive

row,SMILES,outcome
1,C[C@@H]1CN([C@H](C)CO)C(=O)c2cc(C#CCc3ccccc3)cnc2O[C@H]1CN(C)C(=O)C1CCC1,inactive
2,Cc1noc(C)c1NC(=O)N(C)C[C@H]1Oc2c(NC(=O)C3CCCCC3)cccc2C(=O)N([C@H](C)CO)C[C@@H]1C,inactive
3,CCOC(=O)c1sc(NC(C)=O)nc1-c1ccccc1,inactive
4,CN(C(=O)COC(=O)c1cccs1)c1ccccc1,inactive
5,O=C(O)C(Cc1ccc(O)cc1)N1C(=O)c2ccccc2C1=O (stereo not given),inactive
6,CCOc1ccccc1Nc1cc2n(c(=O)n1)CCc1cc(OC)c(OC)cc1-2,inactive
7,COC(=O)c1cccc(-n2c(=O)n(Cc3ccccc3)c(=O)c3[nH]cnc32)c1C,inactive
8,O=C(O)c1ccc(S(=O)(=O)N2CCC3(CC2)CC(=O)c2ccccc2O3)cc1,inactive
9,CCOC(=O)c1c(C)[nH]c(C(=O)COC(=O)c2cnccn2)c1C,inactive
10,CCOc1ncccc1C(=O)Nc1ccc(S(=O)(=O)Nc2nc(C)cc(C)n2)cc1,inactive
11,COc1ccc(N/C=C/C(=O)c2ccc(Cl)cc2)cc1,inactive
12,COc1cc2ccc(CC(=O)O)cc2cc1OC,inactive
13,C[C@H](O)[C@@H]1CN2CCc3ccc(-c4ccc5c(c4)OCO5)cc3[C@@H]2C[C@@H]1N(C)C(=O)c1cccc(Cl)c1,inactive
14,CC(O)c1nc2ccc(Cc3ccc4nc(C(C)O)[nH]c4c3)cc2[nH]1 (stereo not given),inactive
15,Cc1ccc(-c2csc(NC(=O)CCCc3cccs3)n2)cc1,inactive
16,O=C(Cc1csc(NC(=O)c2ccccc2)n1)NO,inactive
17,CCc1c(C(=O)Nc2ccc(C)c(C)c2)[nH]c(C)c1C(C)=O,inactive
18,CC(=O)Nc1ccc(-c2ccnc3c2CC(C)(C(=O)Nc2cccc(OC(F)(F)F)c2)O3)cc1 (stereo not given),inactive
19,CCSc1ncnc2c(C#N)c3n(c12)CCCCC3,inactive
20,CN1CCCC1CCNC1C2CC3CC(C2)CC1C3 (stereo not given),inactive
21,Cc1c(C(=O)N(C)CCc2cnn(C)c2)oc2c(F)cccc12,inactive
22,COC(=O)C[C@@H]1OC[C@H](C(C)C)N1S(=O)(=O)c1ccc(C)cc1,inactive
23,Cc1ccc(-n2nc3c(c2NC(=O)C2CC2)CS(=O)(=O)C3)cc1,inactive
24,CCc1cc(=O)oc2c(CNCc3ccc(OC)cc3OC)c(O)c(Cl)cc12,inactive
